Results filed as inconclusive are left out. The source made the active and inactive calls. Calls come from the whole dose curve; as a rule, active = well fitted inhibition curve with a large enough effect; inconclusive = small, poorly fitted or top-dose-only effect; inactive = flat fitted curve, though single readings scatter.
Potency is the fitted concentration of half-maximal effect.

Tyrosyl-DNA phosphodiesterase 1 (Homo sapiens), sequence (Q9NUW8 whole entry, looked up): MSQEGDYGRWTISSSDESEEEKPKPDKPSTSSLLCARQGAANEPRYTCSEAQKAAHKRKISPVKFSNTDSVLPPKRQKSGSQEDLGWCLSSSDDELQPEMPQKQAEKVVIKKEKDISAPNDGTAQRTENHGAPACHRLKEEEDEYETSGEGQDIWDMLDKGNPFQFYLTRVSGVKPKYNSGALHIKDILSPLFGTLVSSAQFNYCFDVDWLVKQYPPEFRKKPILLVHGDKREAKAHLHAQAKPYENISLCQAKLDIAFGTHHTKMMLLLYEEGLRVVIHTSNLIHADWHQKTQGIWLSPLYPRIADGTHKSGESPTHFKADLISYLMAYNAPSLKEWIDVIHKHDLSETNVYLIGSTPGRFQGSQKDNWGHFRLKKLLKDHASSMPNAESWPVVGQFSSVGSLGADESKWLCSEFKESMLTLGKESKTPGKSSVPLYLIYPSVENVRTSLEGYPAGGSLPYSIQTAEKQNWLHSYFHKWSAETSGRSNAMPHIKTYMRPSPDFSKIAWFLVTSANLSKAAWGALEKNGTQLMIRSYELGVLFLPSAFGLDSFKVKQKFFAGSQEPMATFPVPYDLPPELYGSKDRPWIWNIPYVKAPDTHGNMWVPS

The test deals with Tyrosyl-DNA phosphodiesterase 1 (Homo sapiens) (UniProt Q9NUW8). Description: Confirmation Assay for Inhibitors of Tyrosyl-DNA Phosphodiesterase (TDP1) (AID 489007). Note: nearly all actives have a fitted effect of over 40% in size. The following applies: recombinant human TDP1 enzymatic activity, dose-response. In a few lines:
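AlphaScreen read-out: streptavidin donor and anti-FITC acceptor beads (10 ug/ml) bind intact substrate, so Tdp1 removal of tyrosine-FITC lowers signal. Enzyme 1 nM, substrate 15 nM, 5 min reaction at room temperature after 15 min compound preincubation.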
On to `CSc1ccccc1NC(=O)c1noc2c1CCC2`, for which the Potency was 126 µM (active). For `COc1ccc(OCc2cc(C(=O)O)c(C)o2)cc1`, the Potency was 10 µM (active). Turning to `Cc1ccc(CN2C(=O)N/C(=C\c3ccc(-c4ccc(C(=O)O)cc4C)o3)C2=O)cc1`, the Potency is 7.94 µM (active).

Regarding `O=C1CC(=O)N(Cc2ccco2)C(=S)N1`, the Potency is 15.8 µM (active). Turning to `O=C(COc1ccc2oc(-c3ccccc3)cc(=O)c2c1)NCc1ccco1`, the Potency is 44.7 µM (active). Under `CN(C)c1nc(-c2ccccc2)c2cnn(Cc3ccccc3)c2n1` stands 63.1 µM (active); under `Nc1cc([N+](=O)[O-])ccc1N1C(=O)CCCC1=O`, 15.8 µM (active); under `O=C(O)CCC(=O)N(Cc1cccs1)Cc1cccs1`, 112 µM (active). As for `O=C(COc1ccc2oc(-c3ccco3)cc(=O)c2c1)N1CCCCC1`, the Potency is 79.4 µM (active). Regarding `COc1ccc2cc3cc(C(=O)NCc4cccs4)oc3nc2c1`, the Potency was 25.1 µM (active). In the case of `COc1ccc2nc(N3CCCCC3)c(C#N)cc2c1`, the Potency is 31.6 µM (active). On to `Nc1ccc(N)c(C(=O)O)c1`, for which the Potency is 0.199 µM (active). On to `CC1=NN(c2ccc(Cl)c(C(=O)O)c2)C(=O)/C1=C\c1ccc(-c2ccc(C(=O)O)cc2)o1`, for which the Potency was 14.1 µM (active). With `Cc1nnc(NC(=O)CCSCCC(=O)Nc2nnc(C)s2)s1`, the Potency was 15.8 µM (active). As to `CCN(CC)C(=O)COc1ccc2oc(-c3ccco3)cc(=O)c2c1`, the Potency was 112 µM (active). Turning to `O=S(=O)(O)c1ccc2c(c1)-c1nc-2nc2[nH]c(nc3nc(nc4[nH]c(n1)c1ccc(S(=O)(=O)O)cc41)-c1ccc(S(=O)(=O)O)cc1-3)c1ccc(S(=O)(=O)O)cc21`, the Potency is 0.0282 µM (active).

(Values after PubChem BioAssay (NCATS).)
